Bioassay records as filed in PubChem.
Rows were chosen to be rich in hits. Some 7.4% of all compounds tested hit in one or more screens of this group.
NPC1 prom act: NPC1 promoter activation; Huh7 NPC1 promoter luciferase reporter, 24 h; Potency, µM (highest dose often 9.22 µM), for the others: top-dose activation, actives largely listed as activators; 320,000 tested, 2.4% active; also: % of control where 0% means no effect; nearly all actives have a fitted effect of over 60% in size
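Luciferase expression driven by the NPC1 promoter was measured in stably transfected Huh7 cells after a 24 h compound incubation, using a luciferase reagent and a luminescence read.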
KinaseGlo FLuc: Kinase-Glo luciferase inhibition (counter-screen). Kinase-Glo luciferase, ATP luminescence, 8 min. Q27757. Potency, µM (titrated, usually from 38.3 µM), without a hit: at the top dose activity change, negative = inhibition, hits mostly inhibitors. 200,000 tested, 0.28% active. AID 1379; also: % is scaled to controls: 0 for no effect and ±100 for the full control effect; nearly all actives have a fitted effect of over 60% in size
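Light output from Kinase-Glo luciferase with luciferin and 10 uM ATP in 50 mM imidazole pH 7.2, KCl, MgCl2, Tween 20, BSA; compound pin-delivered, 8-min ambient incubation, then luminescence read.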
Rab9 prom act: Rab9 promoter activation | Huh7 Rab9 promoter-luciferase reporter, luminescence, 24 h | Potency, µM (highest dose often 9.22 µM), without a hit: at the highest dose activation, negative = inhibition, actives largely listed as activators | 320,000 tested, 2.8% active | AID 485297; also: % of control where 0% means no effect; nearly all actives have a fitted effect of over 60% in size
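Rab9 promoter-driven luciferase in stably transfected Huh7 cells; 1500 cells/well rested 2 h, exposed to compound in DMSO for 24 h at 37 °C, 5% CO2. Luminescence read 10 min after adding luciferase reagent at ambient temperature.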
SMN2 splice enh: increases expression of the SMN2 splice variant; 210,000 tested, 2.8% active; HEK293 SMN2-luciferase splicing reporter, luminescence, 30-36 h; Potency, µM (doses to about 46.1 µM), for inactives: top-dose activity change, positive = activation, most hits filed as activators; also: % of control where 0% means no effect; nearly all actives have a fitted effect of over 55% in size
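HEK293 cells carry an SMN2 […]–luciferase reporter in which exon 7 inclusion puts luciferase in frame. Cells were plated 10-12 h before compound addition, then incubated 30-36 h at 37C. ONE-Glo luminescence was read; sodium butyrate at 4.5 mM final served as control.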
ELG1 genotox: induces genotoxicity in HEK293T cells with luciferase-tagged ELG1 | Potency, µM (top dose mostly 46 µM), for inactives: top-dose activity change, positive = activation, actives largely listed as activators | 330,000 tested, 1.3% active | HEK293T ELG1-luciferase reporter, luminescence, 16 h; also: % of control where 0% means no effect; nearly all actives have a fitted effect of over 60% in size
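HEK293T cells expressing luciferase-tagged ELG1 were treated with compound or DMSO for 16 hr at 37°C. Luciferase activity was then read after 30 min with ONE-Glo at room temperature; rising signal flags genetic stress.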
FLuc counter: inhibits or activates purified firefly luciferase, miR-21 counter-screen | 360,000 tested, 6.9% active | AID 588342 | Potency, µM (series often up to 57.5 µM), for inactives: at the top dose activity change, negative = inhibition, most hits filed as inhibitors | P08659 | purified FLuc, Km substrates, luminescence inhibition;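 also: plate controls were vehicle for no effect and reference inhibitor for full effect; nearly all actives have a fitted effect of over 55% in size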
Target sequence (P08659 whole entry, looked up): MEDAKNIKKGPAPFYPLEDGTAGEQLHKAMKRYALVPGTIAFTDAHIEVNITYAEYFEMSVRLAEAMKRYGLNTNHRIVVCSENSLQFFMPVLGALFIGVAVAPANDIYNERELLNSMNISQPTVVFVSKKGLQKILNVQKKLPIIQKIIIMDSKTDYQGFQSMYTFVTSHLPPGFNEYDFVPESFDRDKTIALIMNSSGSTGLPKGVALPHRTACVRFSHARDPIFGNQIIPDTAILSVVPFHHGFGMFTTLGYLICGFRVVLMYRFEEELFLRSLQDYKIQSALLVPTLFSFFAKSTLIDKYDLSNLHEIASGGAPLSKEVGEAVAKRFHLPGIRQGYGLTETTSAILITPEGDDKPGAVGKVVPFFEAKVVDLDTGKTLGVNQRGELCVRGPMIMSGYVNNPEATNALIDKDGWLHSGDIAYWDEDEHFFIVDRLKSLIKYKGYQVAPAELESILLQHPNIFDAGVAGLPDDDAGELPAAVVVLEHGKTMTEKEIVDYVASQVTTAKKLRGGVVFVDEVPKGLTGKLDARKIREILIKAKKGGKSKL
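Biochemical qHTS of compounds, final roughly 60 µM downward over six points, against 10 nM purified firefly luciferase using Km concentrations of substrates (10 uM D-luciferin, 10 uM ATP) in Tris acetate pH 7.5 buffer; luminescence output.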
Numbers without * were called inactive; ? = inconclusive; nt = no result given; [ ] = dose if it differs, or a comment. Calls follow the shape of the dose curve; as a rule, active = well fitted curve in the direction sought with a large enough effect; inconclusive = small, poorly fitted or top-dose-only effect, or another doubt; inactive = no such curve, though single readings can be large; an effect the other way counts as inactive or inconclusive. Potency is read from the fitted curve at half-maximal effect.

SMILES	NPC1 prom act	KinaseGlo FLuc	Rab9 prom act	SMN2 splice enh	ELG1 genotox	FLuc counter
COCCNC(=O)c1cc(-c2cccs2)on1	23.8%	-0.5%	3.16µM*	16.8%	14.6µM*	?
N#C/C(=C(\O)C(=O)O)c1ccc(-c2cccc3ccccc23)cc1	nt	-4.8%[7.66 µM]	nt	-6.8%[9.22 µM]	nt	nt
c1ccc(-n2ncc3c(NCc4cccs4)ncnc32)cc1	3.55µM*	0.3%	2µM*	11.2µM*	10.3µM*	12µM*
COc1cccc(COC(=O)c2ccc(-c3nnn(Cc4ccccc4)n3)cc2)c1	nt	nt	nt	7.0%	nt	-6.0%
Cc1ccc(CSc2nc3ncccc3[nH]2)cc1	0.562µM*	?	0.794µM*	1.78µM*	23.5%	2.39µM*
COc1ccc(Cc2nnc(NC(=O)c3cccs3)s2)cc1	-0.1%	11.2%	0.9%	-7.0%	?	?
CN=c1scc(-c2ccccc2F)n1/N=C/c1ccc[nH]1	-40.6%	11.2µM*	-29.7%	-110.4%	-17.4%	0.0269µM*
NC(=O)c1c(NC(=O)c2ccccc2)sc2c1CCN(Cc1ccccc1)C2	2.8%	nt	20.2%	nt	13.3%	-2.0%
COc1cc(OC)cc(C(=O)Nc2ccc3nc4n(c(=O)c3c2)CCCCC4)c1	3.16µM*	nt	3.55µM*	17.8µM*	?	12µM*
O=C(/C=C/c1ccccc1Cl)c1cccnc1	-4.3%	11.6%	1.1%	-17.5%	14.0%	16.9µM*
CCN(CC)C(=S)SCC(=O)c1ccccc1	2.24µM*	6.4%	2.82µM*	12.6µM*	?	12µM*
CCOc1ccc(-c2cc(CCCC(=O)NCc3ccco3)no2)cc1	6.1%	-0.5%	-5.5%	10.2%	10.4%	3.38µM*
CCN(CC)S(=O)(=O)c1cccc(-c2cn3cc(C)ccc3n2)c1	11.8%	-4.1%	16.2%	-29.0%	?	4.78µM*
Cc1ccc(CNC(=O)Cn2ccn(-c3ccc(F)cc3)c(=O)c2=O)cc1	nt	nt	nt	nt	nt	2.8%
COc1ccc(NC(=O)CSC2=Nc3ccccc3C3=NC(CC(=O)NCc4ccc(F)cc4)C(=O)N23)cc1 (stereo unspecified)	nt	nt	nt	nt	nt	-9.3%
Cc1ccc(NC(=O)Nc2cccc(C)n2)cc1	0.3%	nt	23.6%	15.8µM*	?	2.39µM*
Cn1nnnc1SCC(=O)Nc1ccc2c(c1)OCCO2	2.82µM*	1.6%	1.58µM*	11.2µM*	?	13.5µM*
Cc1ccc(-c2nc3ccccc3[nH]2)cc1NC(=O)c1ccc2c(c1)OCO2	?	-0.9%	3.4%	2.5%	-2.1%	10.7µM*
COC(=O)C(Cc1ccc(O)cc1)NC(=O)c1ccc2c(c1)OCCO2 (stereo unspecified)	8.3%	nt	6.1%	nt	?	1.35µM*
O=C(Nc1ccn(Cc2ccccc2)n1)c1ccc(F)cc1	2µM*	-3.7%	2.82µM*	4.0%	?	6.75µM*
COc1ccc(N(C)C(=O)Cn2cc(S(=O)(=O)N3CCN(c4ccccc4F)CC3)c3ccccc3c2=O)c(OC)c1	nt	nt	nt	-3.1%	nt	4.5%
Cc1ccc(/C=N/Nc2ncnc3nc[nH]c23)cc1	2.82µM*	nt	1.58µM*	nt	?	9.53µM*
COCCn1c(C)cc(C(=O)COC(=O)c2cncc(Br)c2)c1C	?	-1.4%	?	-5.9%	?	7.57µM*
Cc1ccc(C2C(=O)N(C3CCCCCC3)CC(=O)N2CCC2=CCCCC2)cc1 (stereo unspecified)	nt	nt	nt	nt	nt	2.6%
COc1c(C)cc(S(=O)(=O)Nc2cccc(-c3ccc(N4CCOCC4)nn3)c2)c(C)c1C	nt	nt	nt	nt	nt	15.1µM*
SMILES	NPC1 prom act	KinaseGlo FLuc	Rab9 prom act	SMN2 splice enh	ELG1 genotox	FLuc counter
O=C1C(Cl)=C(Nc2ccc(O)cc2)C(=O)c2ccccc21	-35.9%	nt	-45.9%	nt	-9.2%	?
CCc1ccc(OC(=O)c2ccn(CC)n2)cc1	0.3%	-20.0%	2.6%	2.9%	3.2%	15.1µM*
O=C(c1ccco1)N1CCN(c2nc3ccsc3c(=O)s2)CC1	0.8%	4.2%	17.6%	23.3%	16.4%	-16.9%
CCOc1ccc(-c2cc(CCCC(=O)NCCc3ccc(OCC)c(OCC)c3)no2)cc1	nt	nt	nt	20.1%	nt	9.53µM*
Cc1ccc(NC(=O)Cn2nnc(-c3ccccc3)n2)c(C)c1	nt	nt	nt	nt	nt	-0.2%
Cc1cc(C)c2oc(-c3ccc(C)c(NC(=S)NC(=O)/C=C/c4ccco4)c3)nc2c1	2.7%	7.2%	9.3%	15.9%	-0.1%	?
CC(C)(C)C(=O)Nc1nc2cc3c(cc2s1)OCO3	2µM*	nt	1.12µM*	nt	?	4.78µM*
Cc1cccc(C(=O)c2c(N)sc3c2CCC(C)C3)c1 (stereo unspecified)	?	nt	?	nt	?	21.3µM*
CSc1n[nH]c(NCc2ccc(C)cc2)n1	29.4%	-0.3%	?	15.8µM*	?	23.9µM*
CCOC(=O)C(=O)Nc1nnc2n1CCS2	nt	nt	nt	nt	nt	0.5%
COc1ccc(OC(=O)c2cccnc2)cc1	-0.9%	0.2%	0.2%	0.2%	2.0%	?
CCOC(=O)c1c(N)sc(C(N)=O)c1C	10.3%	0.0%	1.3%	11.6%	2.9%	-13.7%
Cc1ccc(OCCSc2ncnc3nc[nH]c23)cc1	?	-1.2%	2.51µM*	10.8%	9.2µM*	13.5µM*
CCCCNC(=O)Nc1ccon1	-0.5%	0.7%	-8.6%	-26.9%	2.3%	1.2%
Cc1nn(-c2ccccc2)c2sc(C(=O)OC3CCOC3=O)cc12 (stereo unspecified)	2.5%	3.9%	-1.1%	9.0%	2.0%	15.1µM*
O=C(Nc1nnc(Cc2ccc(Cl)cc2)s1)c1cccs1	17.1%	1.5%	20.4%	15.3%	21.3%	-0.9%
Cc1cccc(NC(=O)c2cccc(NC3=NC4CS(=O)(=O)CC4S3)c2)c1 (stereo unspecified)	-3.8%	nt	2.0%	nt	-2.8%	-6.3%
N#Cc1c(N2CCCC2)nc(N)c2c(N)nc(N3CCCC3)cc12	22.9%	0.7%	?	11.2µM*	12.6%	?
c1cncc(-c2nnc(-c3cccs3)o2)c1	15.1%	-2.2%	?	0.7%	11.4%	-14.3%
CCOc1ccc(OCCn2nnc3ccccc3c2=O)cc1	3.55µM*	-8.9%	2.82µM*	15.8µM*	18.3µM*	13.5µM*
Cc1ccc(-c2nc3ccccn3c2Nc2ccc3c(c2)OCO3)cc1	nt	nt	nt	-6.4%	nt	?
O=c1c2c(nc3cc(-c4ccccc4Cl)[nH]n13)CCS2	?	-19.7%	3.55µM*	15.8µM*	?	8.49µM*
CCN(CC)c1ccc(/C=N/NC(=O)OC)c(O)c1	20.0%	-4.2%	28.5%	-11.9%	15.9%	10.7µM*
